About 410 (8.5%) of roughly 4,800 compounds showed an effect of 50% or more. The sample as a whole holds a higher share of strong results than the screen did.
System: Plasmodium falciparum
Assay: Confirmatory screen in NF54 pLDH assay, in single point, at 2uM, 72h
Assay type: functional, Erythrocyte
Conditions: timepoint 72 hour

SMILES	% Inhibition [%]
O=C(N[C@@H]1CC=C(c2ccc(F)cc2)CC1)c1nc2n(n1)CCCN2	10
CCn1nccc1C(=O)N1CC[C@H](CC(=O)NCc2ccncc2)C1	6
COc1ccc(-c2c[n+](-c3ccc(Cl)cc3)c3n2CCCCC3)cc1	57
O=C(Nc1cc(N2CCCS2(=O)=O)ccc1O)c1cccc(Oc2cccc(C(F)(F)F)c2)c1	97
Nc1c(-c2ccccc2)nsc1C(=O)NCC1CC1	9
Cc1nn(C)c(C)c1-c1cc(C(=O)Nc2cc(F)ccc2F)c2c(C)nn(C)c2n1	2
Cc1ccc(N2CCN(S(=O)(=O)c3ccccc3)[C@@H](C)C2=O)cc1F	-11
O=C(c1nnn(-c2ccccc2Cl)c1-c1cccnc1)N1CCC(Cc2ccccc2)CC1	-8
Oc1ccc(-c2nnc(-c3ccc(O)cc3)nn2)cc1	22
Cn1c2cn(-c3ccc(F)cc3)c(-c3ccccc3)c2c(=O)n1-c1ccccc1	6
COc1ccc(CC(=O)N2CCN(c3cnn4cnnc4c3)CC2)cc1	6
CCc1[nH]nc(NC(=O)c2c(C)ccnc2O)c1C	-11
Cc1cc(C)c2nc(C)cc(Nc3ccc(O)cc3)c2c1	103
Cn1n[n+](CCCCC(Cl)(Cl)Cl)c2ccccc21	52
COc1ccc(C2=CN(CC(=O)c3ccc(Cl)cc3)C3=CCCCCN23)cc1	41
COc1ccc(C2CC(c3ccccc3)N(C(C)=O)c3ncnn32)cc1 (stereo not given)	-7
Oc1nc(N2CCOC3(CCCC3)C2)ncc1F	53
N#Cc1cccc(CNCC2(N3CCOCC3)CCCCC2)c1	-4
COc1ccc(-c2cc3c(N4CCN(Cc5ccc6c(c5)OCO6)CC4)nccn3n2)cc1OC	-2
c1ccc(-c2cccnc2NCc2cscn2)cc1	-3
CC(C)N(CCS(C)(=O)=O)C(=O)NCc1ccco1	10
Cn1nc(C2CC2)c2c(C(F)F)cc(-c3ccc4c(c3)OCO4)nc21	2
NC(=O)[C@H]1CCCN(c2ccnc(C(=O)NCc3ccccc3)c2)C1	4
CCc1ccc(C2=Nc3cccnc3N(CC(=O)Nc3c(C)cc(C)cc3C)C(=O)C2)cc1	2
C[C@]1(CCc2ccc(O)cc2)Nc2ccccc2-c2nc(=O)c(-c3ccc(F)cc3)nn21	-12

SMILES	% Inhibition [%]
Cc1cccc(Oc2cc(N)cc(Oc3cccc(C)c3)c2)c1	8
COc1ccc(N2CCN(C(=O)c3ccc(F)cc3)[C@@H](C)C2=O)cc1	11
CCCNC(=O)CS(=O)(=O)Cc1cccc(Br)c1C	-14
Clc1ccc(-c2onc3c2CCCC3)cc1	9
CC(Oc1ccc2c(c1)C(c1ccccc1)N(Cc1ccccc1F)CC2)C(=O)NC1CC1 (stereo not given)	50
COc1ccc(CNCc2ccc(C)cc2)cc1Cn1ccnc1	69
CCOc1cc([C@H]2Nc3ccccc3C(=O)N2c2ccccc2)ccc1OCc1ccc(F)cc1	-4
COc1cccc2c(N3CC[C@]4(CNC(=O)C4)C3)nccc12	2
Cc1ccc(CCNC(=O)c2ccc(-c3nc(CS(=O)(=O)c4ccc(C)cc4)c(C)o3)cc2)cc1	-23
CCn1cc(-c2nc(-c3ccccc3C)no2)c(=O)c2cc(F)c(N3CCCCC3)cc21	42
Cc1nsc2ncc(C(=O)N3CCC(C)CC3)c(N3CCC(C(=O)Nc4cc(F)ccc4F)CC3)c12	44
O=C1[C@@H]2CCCN2C(=O)N1Cc1ccnc(OC2CCOCC2)c1	-11
Brc1cncnc1NC1CC1	9
CCc1ccc(CN2CCN(Cc3cccc(Oc4ccccc4)c3)CC2)cc1	8
Cc1ccc(OCCNc2cc([C@H]3C[C@H](N)C3)nc(C3CC3)n2)cc1C	25
CN(C)CCNCc1ccc(Cl)c(Cl)c1	-14
O=C(CNC(=O)COc1ccccc1)NCC1(O)CCCCCC1	6
COc1cccc(CNCCCn2ccnc2)c1OCc1ccc(F)cc1	10
Cc1c(Cl)cccc1C(=O)N1CCC[C@H](Cn2cncn2)C1	1
Cc1cc(C(=O)N[C@@H](C)c2nnc3n2CCCCC3)c(C)s1	3
NCc1cccc(C(=O)N2CCc3cc4ccc3[C@@H]2c2cccc(c2)OCCCNC(=O)c2cc(ccc2O)O4)c1	98
Cn1cc(Cl)c(C(=O)Nc2cccc(S(=O)(=O)N3CCOCC3)c2)n1	13
N#Cc1c(CN(CCn2cccn2)Cc2cn3ccccc3c2C#N)cn2ccccc12	-22
COc1ccccc1NC(=O)CC1CS(=O)(=O)CC1CC(=O)Nc1ccccc1OC (stereo not given)	13
C[C@@H]1CN(C(=O)NCCc2ccc(C(F)(F)F)cn2)C[C@H](C)O1	6

Source: ChEMBL document CHEMBL4888484, “Replenishing the malaria drug discovery pipeline: Screening and hit evaluation of the MMV Hit Generation Library 1 (HGL1) against asexual blood stage Plasmodium falciparum ,using a nano luciferase reporter read-out” (2022)
